# Source: PubChem BioAssay (EPA / NIEHS)
# Activity calls are given as the source filed them. How the source made its calls: active means hit-call score of the fitted dose curve at least 0.9, where 1 is the maximum; inactive means score below 0.9.
# Tests used:
# Conditions in all cases: mRNA level, 48 h; actives raise or lower the signal
# [1] = read-out: Tumor necrosis factor receptor superfamily member 6 (Homo sapiens) (UniProt P25445); assay: LTEA_HepaRG_FAS: Life Technologies and Expression Analysis (LTEA) Assay for Fas cell surface death receptor (FAS) using HepaRG (AID 2283447)
# How it was run: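 Differentiated human HepaRG cells, pre-cultured 48 h, were exposed in duplicate for 48 h to 8-point half-log concentrations (top 100 uM, 0.5% DMSO) in serum-free induction medium; FAS mRNA measured by qRT-PCR, normalized to ACTB/GAPDH/POLR2A, bidirectional fit versus DMSO.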
# [2] = read-out: Fatty acid synthase (Homo sapiens) (UniProt P49327); assay: LTEA_HepaRG_FASN: Life Technologies and Expression Analysis (LTEA) Assay for Fatty Acid Synthase (FASN) using HepaRG (AID 2283448)
# How it was run: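 Differentiated human HepaRG cells were exposed for 48 h in serum-free induction medium to eight half-log concentrations up to 100 uM in 0.5% DMSO, in duplicate. FASN mRNA was quantified by TaqMan qRT-PCR, normalized to ACTB/GAPDH/POLR2A, and fitted bidirectionally against DMSO.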
# [3] = read-out: Cyclin D2 (CCND2), CCND2 (gene 894); assay: LTEA_HepaRG_CCND2: Life Technologies and Expression Analysis (LTEA) Assay for Cyclin D2 (CCND2) using HepaRG (AID 2283449);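 further: CCND2 transcript measured by TaqMan qRT-PCR and normalised to three housekeeping genes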
# How it was run: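 Differentiated human HepaRG cells were exposed for 48 h in serum-free induction medium to eight half-log concentrations topping at 100 uM (0.5% DMSO vehicle). CCND2 mRNA was quantified by TaqMan qRT-PCR, normalised to ACTB, GAPDH and POLR2A, and fitted bidirectionally against DMSO.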
# [4] = read-out: Cyclin Dependent Kinase Inhibitor 1A (CDKN1A), CDKN1A (gene 1026); assay: LTEA_HepaRG_CDKN1A: Life Technologies and Expression Analysis (LTEA) Assay for Cyclin Dependent Kinase Inhibitor 1A (CDKN1A) using HepaRG (AID 2283450)
# How it was run: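 Expression quantified by Fluidigm qRT-PCR with ACTB, GAPDH and POLR2A normalization, fitted bidirectionally against 0.5% DMSO. Cells: HepaRG, plated 48 h then treated 48 h in serum-free induction medium, top concentration 100 uM with half-log dilutions.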
# [5] = read-out: Cyclin D1 (CCND1), CCND1 (gene 595); assay: LTEA_HepaRG_CCND1: Life Technologies and Expression Analysis (LTEA) Assay for Cyclin D1 (CCND1) using HepaRG (AID 2283451)
# How it was run: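 Expression of CCND1 was quantified by qRT-PCR on Fluidigm arrays using ACTB, GAPDH and POLR2A as reference genes. HepaRG cultures, plated 48 h beforehand, were dosed for 48 h at up to 100 uM (half-log, 8 points) in 0.5% DMSO.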
# [6] = read-out: catalase (CAT), CAT (gene 847); assay: LTEA_HepaRG_CAT: Life Technologies and Expression Analysis (LTEA) Assay for catalase (CAT) using HepaRG (AID 2283452)
# How it was run: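 Differentiated HepaRG cells in serum-free induction medium were dosed 48 h in duplicate, eight half-log concentrations from 100 uM in 0.5% DMSO. Transcript measured by TaqMan qRT-PCR, normalised to ACTB/GAPDH/POLR2A, fitted bidirectionally against DMSO.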
# [7] = read-out: flavin-containing dimethylaniline monooxygenases 3 (FMO3), FMO3 (gene 2328); assay: LTEA_HepaRG_FMO3: Life Technologies and Expression Analysis (LTEA) Assay for flavin-containing dimethylaniline monooxygenases 3 (FMO3) using HepaRG (AID 2283453)
# How it was run: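 HepaRG, 48 h exposure, 8-pt half-log series from 100 uM, 0.5% DMSO vehicle, duplicates; FMO3 transcript by Fluidigm TaqMan qRT-PCR, housekeeping-normalized; gain/loss fit vs DMSO.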
# [8] = read-out: Cytochrome P450 (CYP1A1), CYP1A1 (gene 1543); assay: LTEA_HepaRG_CYP1A1: Life Technologies and Expression Analysis (LTEA) Assay for Cytochrome P450 (CYP1A1) using HepaRG (AID 2283454)
# How it was run: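 CYP1A1 transcript levels measured by Fluidigm qRT-PCR against three housekeeping genes, 48 h after chemical dosing of human HepaRG cells (highest concentration 100 uM, half-log steps, 0.5% DMSO vehicle). Gain or loss of signal fitted relative to DMSO.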
# [9] = read-out: CFLAR gene, CFLAR (gene 8837); assay: LTEA_HepaRG_CFLAR: Life Technologies and Expression Analysis (LTEA) Assay for CFLAR gene using HepaRG (AID 2283455)
# How it was run: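 HepaRG cells were plated for 48 h, switched to serum-free induction medium, then exposed in duplicate for 48 h to 8 concentrations (top 100 uM, half-log steps, 0.5% DMSO). CFLAR mRNA was measured by qRT-PCR, normalized to ACTB, GAPDH and POLR2A.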
# [10] = read-out: Forkhead box O1 (FOXO1), FOXO1 (gene 2308); assay: LTEA_HepaRG_FOXO1: Life Technologies and Expression Analysis (LTEA) Assay for Forkhead box O1 (FOXO1) using HepaRG (AID 2283456)
# How it was run: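 Differentiated human HepaRG cells in serum-free induction medium were exposed in duplicate for 48 h to eight half-log concentrations (top 100 uM, 0.5% DMSO). FOXO1 mRNA was measured by TaqMan qRT-PCR, normalised to ACTB, GAPDH and POLR2A, and fitted bidirectionally against DMSO.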
# [11] = read-out: growth arrest and DNA damage 45 (GADD45A), GADD45A (gene 1647); assay: LTEA_HepaRG_GADD45A: Life Technologies and Expression Analysis (LTEA) Assay for growth arrest and DNA damage 45 (GADD45A) using HepaRG (AID 2283458)
# How it was run: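 Differentiated HepaRG cells were exposed in duplicate for 48 h in serum-free induction medium to 8-point half-log concentrations up to 100 uM in 0.5% DMSO. GADD45A mRNA was measured by TaqMan qRT-PCR, normalized to ACTB, GAPDH and POLR2A, with bidirectional fitting versus DMSO.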
# [12] = read-out: ABC Transporter (ABCB1), ABCB1 (gene 5243); assay: LTEA_HepaRG_ABCB1: Life Technologies and Expression Analysis (LTEA) Assay for ABC Transporter (ABCB1) using HepaRG (AID 2283460)
# How it was run: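 Differentiated human HepaRG cells, plated 48 h then switched to serum-free induction medium, were exposed in duplicate to eight half-log concentrations up to 100 uM in 0.5% DMSO for 48 h. ABCB1 mRNA was measured by TaqMan qRT-PCR, normalized to ACTB/GAPDH/POLR2A.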
# Fatty acid synthase (Homo sapiens), sequence (P49327 whole entry, looked up): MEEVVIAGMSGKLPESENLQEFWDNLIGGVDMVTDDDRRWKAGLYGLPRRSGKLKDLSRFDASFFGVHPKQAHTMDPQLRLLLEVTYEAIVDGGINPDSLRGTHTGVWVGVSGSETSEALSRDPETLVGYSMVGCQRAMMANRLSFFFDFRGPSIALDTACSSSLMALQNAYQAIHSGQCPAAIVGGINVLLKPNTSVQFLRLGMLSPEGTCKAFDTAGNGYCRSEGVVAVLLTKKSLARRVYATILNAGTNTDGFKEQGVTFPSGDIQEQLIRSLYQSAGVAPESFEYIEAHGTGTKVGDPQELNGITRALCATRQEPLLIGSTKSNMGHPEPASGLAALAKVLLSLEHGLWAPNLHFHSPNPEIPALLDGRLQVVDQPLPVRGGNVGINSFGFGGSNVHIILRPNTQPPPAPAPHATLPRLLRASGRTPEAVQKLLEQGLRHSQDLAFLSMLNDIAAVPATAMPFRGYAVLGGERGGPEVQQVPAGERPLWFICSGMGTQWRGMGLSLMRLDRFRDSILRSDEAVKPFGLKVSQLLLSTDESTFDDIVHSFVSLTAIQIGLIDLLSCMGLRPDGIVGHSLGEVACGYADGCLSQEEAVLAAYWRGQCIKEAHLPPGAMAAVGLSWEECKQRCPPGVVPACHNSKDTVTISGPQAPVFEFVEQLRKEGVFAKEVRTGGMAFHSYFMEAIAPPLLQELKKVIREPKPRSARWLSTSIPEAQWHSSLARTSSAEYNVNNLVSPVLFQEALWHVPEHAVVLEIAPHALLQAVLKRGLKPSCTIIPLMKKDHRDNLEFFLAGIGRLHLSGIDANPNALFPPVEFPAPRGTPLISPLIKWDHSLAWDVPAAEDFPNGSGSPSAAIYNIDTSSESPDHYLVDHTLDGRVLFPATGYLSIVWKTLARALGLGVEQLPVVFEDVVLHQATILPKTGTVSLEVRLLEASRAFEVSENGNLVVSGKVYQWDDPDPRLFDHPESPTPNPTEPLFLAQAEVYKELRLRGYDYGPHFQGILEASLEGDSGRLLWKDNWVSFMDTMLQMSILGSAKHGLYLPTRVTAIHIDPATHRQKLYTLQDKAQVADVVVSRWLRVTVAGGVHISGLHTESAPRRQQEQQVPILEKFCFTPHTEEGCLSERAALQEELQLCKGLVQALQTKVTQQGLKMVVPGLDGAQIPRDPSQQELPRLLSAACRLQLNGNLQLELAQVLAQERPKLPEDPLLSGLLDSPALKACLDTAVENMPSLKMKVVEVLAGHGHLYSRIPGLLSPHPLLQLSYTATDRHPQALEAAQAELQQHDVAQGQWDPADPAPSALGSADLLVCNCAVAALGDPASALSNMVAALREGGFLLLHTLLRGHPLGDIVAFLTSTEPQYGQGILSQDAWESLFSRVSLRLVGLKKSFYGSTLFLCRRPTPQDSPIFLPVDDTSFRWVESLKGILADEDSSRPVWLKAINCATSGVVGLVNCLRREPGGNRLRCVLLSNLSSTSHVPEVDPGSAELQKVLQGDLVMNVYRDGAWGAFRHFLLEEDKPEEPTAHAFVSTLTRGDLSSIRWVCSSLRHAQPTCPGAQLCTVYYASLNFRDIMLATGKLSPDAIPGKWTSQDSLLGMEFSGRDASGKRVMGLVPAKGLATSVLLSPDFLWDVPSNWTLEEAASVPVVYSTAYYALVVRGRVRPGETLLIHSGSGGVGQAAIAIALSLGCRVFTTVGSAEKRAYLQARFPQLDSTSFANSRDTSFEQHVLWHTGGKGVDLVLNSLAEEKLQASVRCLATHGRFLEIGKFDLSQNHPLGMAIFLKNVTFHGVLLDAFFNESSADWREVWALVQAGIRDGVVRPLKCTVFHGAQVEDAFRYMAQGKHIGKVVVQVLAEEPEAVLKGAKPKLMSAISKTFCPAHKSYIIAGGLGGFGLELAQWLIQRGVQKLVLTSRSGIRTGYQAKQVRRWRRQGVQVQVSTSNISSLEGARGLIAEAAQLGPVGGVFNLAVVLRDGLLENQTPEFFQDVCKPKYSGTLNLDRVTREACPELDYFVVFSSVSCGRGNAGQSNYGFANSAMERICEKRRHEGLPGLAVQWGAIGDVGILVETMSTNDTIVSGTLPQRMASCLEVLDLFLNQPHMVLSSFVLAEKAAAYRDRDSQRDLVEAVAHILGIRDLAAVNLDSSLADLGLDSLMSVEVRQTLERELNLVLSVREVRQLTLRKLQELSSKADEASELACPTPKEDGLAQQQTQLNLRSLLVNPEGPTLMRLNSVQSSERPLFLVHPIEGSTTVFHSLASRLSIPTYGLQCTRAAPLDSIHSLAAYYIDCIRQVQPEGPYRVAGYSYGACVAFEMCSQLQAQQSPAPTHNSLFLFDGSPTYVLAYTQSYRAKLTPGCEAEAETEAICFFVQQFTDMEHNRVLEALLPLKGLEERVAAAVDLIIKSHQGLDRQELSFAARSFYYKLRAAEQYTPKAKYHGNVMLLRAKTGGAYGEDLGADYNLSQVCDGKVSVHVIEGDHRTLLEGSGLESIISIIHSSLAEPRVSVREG
SMILES,outcome [1],outcome [2],outcome [3],outcome [4],outcome [5],outcome [6],outcome [7],AC50 [8],outcome [9],outcome [10],outcome [11],outcome [12],outcome [8],AC50 [4],AC50 [12],AC50 [1],AC50 [11],AC50 [3]
CCC1(c2ccccc2)C(=O)N=C(O)NC1=O (configuration not stated),inactive,inactive,inactive,inactive,inactive,inactive,inactive,64.3 µM (active),inactive,inactive,inactive,inactive,–,–,–,–,–,–
O=C(O)C(Cl)Cl,inactive,inactive,inactive,inactive,inactive,inactive,inactive,–,inactive,inactive,inactive,inactive,inactive,–,–,–,–,–
CCOP(=S)(OCC)SCSCC,inactive,inactive,–,inactive,inactive,inactive,inactive,66.7 µM (active),inactive,inactive,inactive,inactive,–,–,–,–,–,–
O=[N+]([O-])c1ccccc1,–,inactive,inactive,inactive,inactive,inactive,inactive,50 µM (active),inactive,inactive,inactive,inactive,–,–,–,–,–,–
ClC(Cl)(Cl)c1ccccc1,inactive,inactive,inactive,inactive,inactive,inactive,inactive,–,inactive,inactive,inactive,inactive,inactive,–,–,–,–,–
CCOC(=O)c1ccccc1C(=O)OCC,inactive,inactive,inactive,inactive,inactive,inactive,inactive,74 µM (active),inactive,inactive,inactive,inactive,–,–,–,–,–,–
OCC1CO1 (configuration not stated),inactive,inactive,inactive,inactive,inactive,inactive,inactive,–,inactive,inactive,inactive,inactive,inactive,–,–,–,–,–
CCCCN(CCCC)N=O,inactive,inactive,inactive,inactive,inactive,inactive,inactive,–,inactive,inactive,inactive,inactive,inactive,–,–,–,–,–
CCOS(=O)(=O)OCC,inactive,inactive,inactive,inactive,inactive,inactive,inactive,–,inactive,inactive,inactive,inactive,inactive,–,–,–,–,–
c1cc2c3c(cccc3c1)CC2,inactive,inactive,inactive,–,inactive,inactive,inactive,72.4 µM (active),inactive,inactive,inactive,inactive,–,0.387 µM (active),–,–,–,–
CCOc1ccc(C(C)(C)COCc2cccc(Oc3ccccc3)c2)cc1,inactive,inactive,–,inactive,inactive,inactive,inactive,41 µM (active),inactive,inactive,inactive,–,–,–,8.69 µM (active),–,–,–
CCCCCCCc1ccc(O)cc1,inactive,inactive,–,inactive,inactive,inactive,inactive,–,inactive,inactive,inactive,inactive,inactive,–,–,–,–,–
CC(C)(C)OOC(C)(C)C,inactive,inactive,inactive,inactive,inactive,inactive,inactive,–,inactive,inactive,inactive,inactive,inactive,–,–,–,–,–
O=P1(N(CCCl)CCCl)NCCCO1 (configuration not stated),inactive,inactive,inactive,inactive,inactive,inactive,inactive,50 µM (active),inactive,inactive,inactive,inactive,–,–,–,–,–,–
Cc1ccc([N+](=O)[O-])cc1C,inactive,inactive,inactive,inactive,inactive,inactive,inactive,68.1 µM (active),inactive,inactive,inactive,inactive,–,–,–,–,–,–
COCCOCCO,inactive,inactive,–,inactive,inactive,inactive,inactive,–,inactive,inactive,inactive,inactive,inactive,–,–,–,–,–
ClC1=C(Cl)C2(Cl)C3C(Cl)C(Cl)CC3C1(Cl)C2(Cl)Cl (configuration not stated),inactive,inactive,inactive,inactive,inactive,inactive,inactive,33.4 µM (active),inactive,inactive,inactive,–,–,–,6.37 µM (active),–,–,–
CN(C)C(=O)Cl,inactive,inactive,inactive,inactive,inactive,inactive,inactive,50 µM (active),inactive,–,inactive,inactive,–,–,–,–,–,–
O=[N+]([O-])c1ccc(Cl)c(Cl)c1,inactive,inactive,inactive,inactive,inactive,inactive,inactive,5.16 µM (active),inactive,inactive,inactive,inactive,–,–,–,–,–,–
O=C(O)C1C(C(=O)O)C2(Cl)C(Cl)=C(Cl)C1(Cl)C2(Cl)Cl (configuration not stated),inactive,inactive,inactive,inactive,inactive,inactive,inactive,–,inactive,inactive,inactive,inactive,inactive,–,–,–,–,–
CCCN(CCC)c1c([N+](=O)[O-])cc(C(C)C)cc1[N+](=O)[O-],–,inactive,inactive,inactive,inactive,inactive,inactive,24.5 µM (active),inactive,inactive,–,–,–,–,50 µM (active),12.7 µM (active),0.234 µM (active),–
CSC(C)(C)C=NO,inactive,inactive,–,inactive,inactive,inactive,inactive,–,inactive,inactive,inactive,inactive,inactive,–,–,–,–,–
CCCCc1ccccc1,inactive,inactive,inactive,inactive,inactive,inactive,inactive,75.6 µM (active),inactive,inactive,inactive,inactive,–,–,–,–,–,–
CC(Cc1ccc(OCC(=O)O)cc1)NCC(O)c1csc(C(F)(F)F)n1 (configuration not stated),inactive,inactive,inactive,inactive,inactive,inactive,inactive,0.0496 µM (active),inactive,inactive,inactive,inactive,–,–,–,–,–,–
CCN(CC)c1ccccc1,inactive,inactive,inactive,inactive,inactive,inactive,inactive,50 µM (active),inactive,inactive,inactive,inactive,–,–,–,–,–,–
CCCCN(CCCC)SN(C)C(=O)Oc1cccc2c1OC(C)(C)C2,inactive,inactive,inactive,inactive,inactive,inactive,inactive,50 µM (active),inactive,inactive,inactive,–,–,–,23.2 µM (active),–,–,–
c1nc[nH]n1,inactive,inactive,–,inactive,inactive,inactive,inactive,0.146 µM (active),inactive,inactive,inactive,inactive,–,–,–,–,–,0.0353 µM (active)
